We go through ten compounds from PubChem BioAssay (NCATS).

The nature of assay [1]: Cell Viability - H-4-II-E (AID 543).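 Further: cells exposed to compound for 40 hours; on the % scale 0 is the no-effect control and ±100 the full control effect; nearly all actives have a fitted effect of over 35% in size.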 Put shortly: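 AC50 from Hill-modelled qHTS concentration-response curves. H-4-II-E rat hepatoma cells in complete medium, 40 hr exposure at 37 °C, viability by CellTiter-Glo ATP luminescence.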
Assay [2] in a line: Cell Viability - Renal Proximal Tubule (AID 545).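 Further: cells exposed to compound for 40 hours; 0% = DMSO only and -100% = 100 µM tamoxifen; nearly all actives have a fitted effect of over 40% in size.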 To be noted: renal proximal tubule cells viability, primary cells of rat origin; activity change, negative = cytotoxicity: at 91.7 µM (top of the series). Put shortly: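 Primary rat renal proximal tubule cells (1000/well) were treated with compounds for 40 hr at 37 °C in complete medium. Intracellular ATP was measured by CellTiter-Glo luminescence, and AC50 values came from Hill-equation fits of concentration-response data.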

The nature of assay [3]: Cell Viability - LYMP2-001 (AID 921).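 Further: 0% = DMSO only and full inhibition = tetraoctylammonium bromide control wells; nearly all actives have a fitted effect of over 70% in size.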 Put shortly:
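Human lymphoblastoid cells (Coriell), 2500 per well, were preincubated 5 hr at 37 C, then exposed to compounds in complete medium for 24 hr at 37 C. Cellular ATP was read by CellTiter-Glo luminescence; AC50 from Hill fits of concentration-response data.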

Assay [4] in a line: MultiTox-Fluor Cytotoxicity Assay - LYMP1-001 - Live Cells (AID 947).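 Further: 0% = DMSO only and full inhibition = tetraoctylammonium bromide control.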
Assay [5] in a line: Cell Viability - LYMP2-003 (AID 965).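 Further: cells exposed to compounds for 24 h before reading; 0% = DMSO only and full effect = 92 µM tetraoctylammonium bromide; nearly all actives have a fitted effect of over 50% in size.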 The essentials: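 Human lymphoblastoid cells (2500/well) were pre-incubated 5 hr at 37 C, then exposed to compounds over a concentration range for 24 hr at 37 C. Intracellular ATP was read by CellTiter-Glo luminescence; AC50 came from Hill-equation fits.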
A short description of assay [6]: Cell Viability - LYMP2-004 (AID 966).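 Further: plate controls were DMSO only for no effect and tetraoctylammonium bromide control for full effect; nearly all actives have a fitted effect of over 65% in size.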 The essentials:
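Viable-cell number estimated from ATP luminescence (CellTiter-Glo) in 2500 human lymphoblastoid cells/well after 24 hr at 37 C with compound. AC50 fitted to the standard Hill equation.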

Assay [7] can be described thus: Cell Viability - LYMP2-005 (AID 967).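 Further: plate controls were DMSO only for no effect and 92 µM tetraoctylammonium bromide control for full effect.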 The essentials:
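CellTiter-Glo luminescence (cellular ATP) read-out; LYMP2-005 lymphoblastoid cells, 2500/well, 5 h pre-incubation, then 24 h compound exposure at 37 C in complete medium. Tetraoctylammonium bromide positive control; AC50 by standard Hill fit.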

Assay [8] is described as follows: Cell Viability - LYMP2-011 (AID 969).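 Further: 0% = DMSO only and full inhibition = 92 µM tetraoctylammonium bromide; nearly all actives have a fitted effect of over 60% in size.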 Put shortly: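 Cells seeded at 2500 per well rest 5 hr before compound addition, then incubate 24 hr at 37 C. CellTiter-Glo reagent is added for 30 min at room temperature before luminescence detection.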
Assay [9] can be described thus: Cell Viability - LYMP2-019 (AID 973).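 Further: 0% = DMSO alone and full effect = 92 µM tetraoctylammonium bromide; nearly all actives have a fitted effect of over 55% in size.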 The essentials: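 AC50 values come from Hill-equation modelling of qHTS concentration-response curves, where viability is measured as luciferase-based ATP luminescence in the lymphoblastoid line after 24 hr compound exposure in complete culture medium.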
Assay [10] can be described thus: Cell Viability - LYMP2-021 (AID 974).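 Further: compound exposure lasts 24 hours at 37 °C; on the % scale 0 is the no-effect control and ±100 the full control effect; nearly all actives have a fitted effect of over 55% in size.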 The essentials:
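In qHTS format, compounds are tested against 2500 lymphoblastoid cells per well for 24 h; viable cell number is inferred from ATP-driven luciferase light, and Hill-equation fitting yields AC50 values.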

Assay [11] is described as follows: Cell Viability - LYMP2-002 (AID 977).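 Further: plate controls were DMSO only for no effect and 92 µM tetraoctylammonium bromide for full effect.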 The essentials: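 Human lymphoblastoid cells (2500/well) in complete medium were preincubated 5 hr at 37 C, then exposed to compounds for 24 hr at 37 C. Intracellular ATP was read by CellTiter-Glo luminescence; AC50 came from Hill-equation concentration-response fits.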
The nature of assay [12]: Cell Viability - LYMP2-007 (AID 979).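 Further: cells exposed to compound for 24 h before reading; 0% = DMSO only and the negative end = 92 µM tetraoctylammonium bromide; nearly all actives have a fitted effect of over 60% in size.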 Put shortly: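 Measured via luciferase-based ATP quantitation: lymphoblastoid cells, 24 hr compound exposure at 37 C, AC50 from Hill fits.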
The nature of assay [13]: Cell Viability - LYMP2-012 (AID 982).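 Further: cellular ATP by luciferase luminescence where a drop means cytotoxicity; cells exposed to compound for one day before reading; 0% = DMSO only and full loss = 92 µM tetraoctylammonium bromide; nearly all actives have a fitted effect of over 55% in size.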
Assay [14] can be described thus: Cell Viability - LYMP2-014 (AID 983).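 Further: plate controls were DMSO only for no effect and 92 µM tetraoctylammonium bromide for full effect; nearly all actives have a fitted effect of over 50% in size.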 The essentials:
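Quantitative HTS in lymphoblastoid cells: 24 hr compound exposure, then CellTiter-Glo ATP luminescence. Positive control was tetraoctylammonium bromide, 6.4pM to 92 uM.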

The nature of assay [15]: Cell Viability - LYMP2-016 (AID 984). Further: on the % scale 0 is the no-effect control and ±100 the full control effect; nearly all actives have a fitted effect of over 55% in size. The essentials: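 Human lymphoblastoid cells (LYMP2-016), 2500/well in complete medium, preincubated 5 hr at 37 C, then compound-treated 24 hr at 37 C. Intracellular ATP read by CellTiter-Glo luminescence after 30 min at room temperature; AC50 from Hill-equation concentration-response fits.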
Assay [16] is described as follows: Cell Viability - LYMP2-020 (AID 986). Put shortly: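 Cells at 2500 per well receive a 24 hr compound exposure at 37 C. Viability is measured as ATP-dependent luciferase luminescence, with AC50 modeled from qHTS concentration-response curves.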
Assay [17] in a line: qHTS assay for small molecule agonists of retinoid X receptor alpha signaling (AID 588544). The settings on record: HEK293T RXRa-UAS-bla, beta-lactamase reporter, 18 h; 530 nm emission.
The target of assay [18] is Voltage-gated inwardly rectifying potassium channel KCNH2 (Homo sapiens) (UniProt Q12809). Briefly: qHTS Assay for Small Molecule Inhibitors of the Human hERG Channel Activity (AID 588834).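 Further: top concentration of the series differs between compounds; on the % scale 0 is the no-effect control and ±100 the full control effect; lower thallium flux fluorescence means stronger hERG block; nearly all actives have a fitted effect of over 50% in size.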 The essentials:
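In hERG-transduced U2OS cells, dye-loaded for 1 hr at room temperature in dark, test compounds incubated 10 min at 37 °C before thallium stimulation. AC50 values derived by Hill modelling of concentration-response.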

The nature of assay [19]: qHTS assay for small molecule activators of the p53 signaling pathway (AID 651743; active means well fitted activation curve with a large enough effect in the signal ratio, not every such curve was filed as active; the % refers to the signal ratio; further: potency means the concentration at half of the fitted maximal effect; on activation: % of control where 0% means no effect). To be noted: HCT-116 p53RE-bla, beta-lactamase FRET ratio, 16 h; activation: stronger effect = higher value. Put shortly:
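A beta-lactamase reporter under p53 response element control, stably carried by HCT-116 cells, reported pathway activation. Test compounds were applied for 16 hours at 37 C, and fluorescence was measured 2 hours after adding the B/G FRET substrate.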

A short description of assay [20]: qHTS assay for small molecule disruptors of the mitochondrial membrane potential - 1 hr assay (AID 651754; calls by dose curve; further: nearly all actives have a fitted effect of over 35% in size; further: potency means the concentration at half of the fitted maximal effect). The essentials: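 In this qHTS format, a 1 hr compound treatment of HepG2 cells precedes Mito-MPS staining, and membrane potential is judged from aggregate (red) against monomer (green) fluorescence intensity.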
(In general: Quantitative high-throughput screening tests each substance at several concentrations.)

Molecules are shown by their SMILES. Records with an inconclusive call do not appear. The source made the active and inactive calls. Unless noted, the call rests on the fitted dose curve; in most records, active means well fitted curve in the direction sought with a large enough effect; inconclusive means small, poorly fitted or top-dose-only effect, or another doubt; inactive means no such curve, though single readings can be large; an effect the other way counts as inactive or inconclusive.

Chain of Voltage-gated inwardly rectifying potassium channel KCNH2 (Homo sapiens) (Q12809 whole entry, looked up): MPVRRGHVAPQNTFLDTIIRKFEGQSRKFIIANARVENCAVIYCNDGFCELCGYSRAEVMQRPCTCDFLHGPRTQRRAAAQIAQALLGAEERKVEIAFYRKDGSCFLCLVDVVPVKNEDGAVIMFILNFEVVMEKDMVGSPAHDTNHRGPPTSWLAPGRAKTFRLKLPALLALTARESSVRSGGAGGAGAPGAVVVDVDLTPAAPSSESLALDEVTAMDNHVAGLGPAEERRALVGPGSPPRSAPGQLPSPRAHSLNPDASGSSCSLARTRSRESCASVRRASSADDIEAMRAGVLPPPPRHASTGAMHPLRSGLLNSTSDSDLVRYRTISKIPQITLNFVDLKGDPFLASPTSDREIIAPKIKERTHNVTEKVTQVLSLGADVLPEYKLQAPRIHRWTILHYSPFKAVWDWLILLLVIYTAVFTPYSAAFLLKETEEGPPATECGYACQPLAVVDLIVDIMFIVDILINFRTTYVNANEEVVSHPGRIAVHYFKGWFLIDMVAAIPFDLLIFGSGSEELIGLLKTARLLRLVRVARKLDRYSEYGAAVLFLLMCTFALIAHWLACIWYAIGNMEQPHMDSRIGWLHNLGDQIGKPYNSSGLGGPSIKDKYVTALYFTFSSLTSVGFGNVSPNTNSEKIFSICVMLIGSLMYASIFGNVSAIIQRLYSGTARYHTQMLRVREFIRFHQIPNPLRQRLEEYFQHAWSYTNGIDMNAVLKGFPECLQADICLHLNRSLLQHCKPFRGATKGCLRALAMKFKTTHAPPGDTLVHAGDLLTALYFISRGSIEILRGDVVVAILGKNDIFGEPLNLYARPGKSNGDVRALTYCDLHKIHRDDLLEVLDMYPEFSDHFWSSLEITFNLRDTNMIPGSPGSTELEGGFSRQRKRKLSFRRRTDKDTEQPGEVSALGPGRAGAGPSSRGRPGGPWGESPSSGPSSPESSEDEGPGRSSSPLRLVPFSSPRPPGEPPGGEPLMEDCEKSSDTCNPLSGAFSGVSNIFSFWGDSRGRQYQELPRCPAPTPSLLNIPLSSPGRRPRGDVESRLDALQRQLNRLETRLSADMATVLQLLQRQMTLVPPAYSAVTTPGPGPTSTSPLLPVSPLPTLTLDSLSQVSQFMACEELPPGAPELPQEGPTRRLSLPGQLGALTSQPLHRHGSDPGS

In the case of `O=c1[nH]ncc2ccccc12`, the Potency result in [1], in [2], in [3], in assay [4], in assay [5] and in assay [6] was “inactive” in each case. The Potency entry in assay [7], in assay [8], in assay [9], in [10], in assay [11] and in [12] was “inactive” each time. In addition, the Potency result in assay [13], in assay [14], in assay [15], in assay [16], in [18] and in assay [20] was “inactive” throughout. The max response in assay [17] is 10.5%. Moreover, the activation in [19] is -2.08% (inactive).

On to `CCOc1ccc2nc(N)sc2c1`, for which the Potency entry in assay [1], in assay [2], in [3], in assay [4], in assay [5] and in [6] was “inactive” throughout. Further, the Potency entry in [7], in [8], in assay [9], in assay [10], in assay [11] and in assay [12] was “inactive” in each case. Further, the Potency entry in assay [13], in assay [14], in [15] and in assay [16] was “inactive” each time. The max response in assay [17] was 1.63%. Also, the activation in assay [19] was -1.71% (inactive).

For `Nc1ccc(N=Nc2ccccc2)c(N)c1`, the Potency result in [1], in assay [2], in assay [3], in assay [4], in assay [5] and in assay [6] was “inactive” in each case. Besides, the Potency result in assay [7], in assay [8], in assay [9], in assay [10], in assay [11] and in assay [12] was “inactive” in each case. Also, the Potency result in assay [13], in assay [14], in assay [15] and in assay [16] was “inactive” in each case. Also, the max response in assay [17] worked out at 0.404%. The activation in [19] is -4.52% (inactive). In addition, the Potency in assay [20] is 9.44 µM (active).

On to `CCN(CC)c1ccc2c(C)cc(=O)oc2c1`, for which the Potency result in assay [3], in [4], in [5], in assay [6], in [7] and in assay [8] was “inactive” each time. Also, the Potency result in [9], in assay [10], in [11], in [12], in [13] and in assay [14] was “inactive” in each case. Further, the Potency result in [15], in assay [16] and in [18] was “inactive” throughout. Moreover, the Potency in assay [19] was 39.8 µM (active).

As for `O=[N+]([O-])c1cc(Cl)c(Cl)c(Cl)c1Cl`, the Potency result in assay [2], in assay [3], in assay [5], in assay [7], in assay [11] and in assay [13] was “inactive” throughout. Besides, the Potency result in assay [15], in assay [18] and in assay [20] was “inactive” each time. Besides, the activation in assay [19] was 0.035% (inactive).

As to `Nc1ccccc1O`, the Potency result in assay [1], in assay [2], in assay [4], in assay [5], in assay [8] and in assay [9] was “inactive” each time. For the same compound, the Potency entry in [10], in assay [11], in assay [12], in assay [13], in [14] and in assay [15] was “inactive” throughout. The Potency entry in [16] and in assay [18] was “inactive” throughout. For the same compound, the max response in [17] was determined as 23.5%. In [19], the activation was 17.3% (inactive). In assay [20], the Potency is 15 µM (active).

On to `Oc1ccc2c(c1)OCO2`, for which the Potency entry in assay [1], in assay [2], in assay [3], in assay [4], in assay [5] and in [6] was “inactive” throughout. In addition, the Potency entry in assay [7], in [8], in [9], in assay [10], in [11] and in [12] was “inactive” in each case. Further, the Potency result in assay [13], in [14], in [15], in [16], in assay [18] and in [20] was “inactive” throughout. Further, in assay [17], the max response is -4.36%. Further, the activation in [19] is 4.65% (inactive).

In the case of `Cc1cccnc1`, the Potency entry in assay [1], in [2], in [3], in assay [4], in assay [5] and in assay [6] was “inactive” each time. Moreover, the Potency result in assay [7], in assay [8], in assay [9], in [10], in assay [11] and in assay [12] was “inactive” throughout. Further, the Potency result in [13], in assay [14], in assay [15], in [16], in assay [18] and in assay [20] was “inactive” in each case. For the same compound, the max response in [17] was 9.82%.

For the compound `c1ccc(CSCc2ccccc2)cc1`, the Potency result in assay [1], in assay [2], in assay [3], in [4], in [5] and in [6] was “inactive” throughout. The Potency entry in assay [7], in assay [8], in assay [9], in assay [10], in assay [11] and in [12] was “inactive” each time. Further, the Potency entry in assay [13], in assay [14], in assay [15], in assay [16] and in assay [20] was “inactive” in each case. Besides, the max response in assay [17] was -16.6%. Also, the activation in assay [19] was -0.938% (inactive).

Take `C=C(C#N)C(=O)OCC`: the Potency result in [1], in [2], in assay [3], in [4], in assay [5] and in assay [7] was “inactive” throughout. Besides, the Potency entry in assay [8], in [9], in assay [10], in assay [11], in [12] and in assay [13] was “inactive” each time. Further, the Potency result in [14], in [15], in assay [16], in assay [18] and in assay [20] was “inactive” each time. Besides, the max response in assay [17] was found to be 6.28%. The activation in assay [19] was 2.02% (inactive).
